Screening results (PubChem BioAssay)
The full list was thinned out, with hits kept by preference.
IDE exosite FP: exo-site inhibitors of human IDE, primary screen, biochemical, fluorescence anisotropy, probe displacement; 17,000 compounds, 6.3% hits; z-score at 20 µM; purified IDE, FL-6b probe fluorescence polarization; stronger effect = lower value; Insulin-degrading enzyme (Homo sapiens), P14735;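 active means z-score of -3 or lower, meaning strong loss of probe binding signal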;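 further: His-tagged human IDE residues 42-1019 made in E. coli with 30 nM FL-6b probe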
* = called active by the depositor; ! = a repeat was not active.

SMILES	IDE exosite FP
Cc1ccccc1-c1ccc(C2[C@@H]3CN(C(=O)NC4CCCCC4)C[C@H]2N3)cc1 (stereo not given in full)	-8.2*!
CC(=O)N1CCCCN2[C@@H](CO)[C@@H](c3ccc(-c4ccc(C)cc4)cc3)[C@@H]2C1	1.1
O=C1CN(Cc2ccc(F)cc2)C[C@H]2[C@@H](c3ccc(-c4ccccc4F)cc3)[C@H](CO)N12	-1.2
CC(C)CC#Cc1ccc([C@H]2[C@@H](CO)N3C(=O)CN(C(=O)Cc4cccnc4)C[C@H]23)cc1	-0.35
COc1ccc(-c2ccc(C3[C@@H]4CN(Cc5ccccn5)C[C@H]3N4)cc2)cc1 (stereo not given in full)	3.7
COc1ccc(-c2ccc([C@H]3[C@@H](CO)N(C(=O)C4CCC4)[C@H]3C#N)cc2)cc1	2.7
O=C(c1ccccc1F)N1CC(=O)N2[C@H](C1)[C@H](c1ccc(-c3ccccc3)cc1)[C@@H]2CO	1.1
CC(C)(O)C#Cc1ccc([C@@H]2[C@H](CO)N3CCCCN(C(=O)c4ccncc4)C[C@@H]23)cc1	-0.86
COc1cccc(S(=O)(=O)N2C[C@@H]3N[C@H](C2)C3c2ccc(-c3ccccc3F)cc2)c1 (stereo not given in full)	0.57
CC(C)NC(=O)N1CCCCN2[C@H](C1)[C@H](c1ccc(Br)cc1)[C@@H]2CO	1.6
COc1ccc(-c2ccc([C@H]3[C@H](CO)N4C(=O)CN(C(=O)c5cccnc5)C[C@@H]34)cc2)cc1	-1.8
CS(=O)(=O)N1[C@H](C#N)[C@H](c2ccc(-c3ccccc3F)cc2)[C@H]1CO	-1.7
O=C(NC1CCCC1)N1CC(=O)N2[C@@H](CO)[C@@H](c3ccc(-c4cccnc4)cc3)[C@@H]2C1	1.3
Cc1cccc(-c2ccc([C@H]3[C@@H](CO)N4CCCCN(C(=O)c5ccncc5)C[C@H]34)cc2)c1	-18*
CCC(=O)N1CC(=O)N2[C@H](CO)[C@H](c3ccc(C#CC(C)C)cc3)[C@@H]2C1	3.6
N#C[C@H]1[C@@H](c2ccc(C#Cc3ccccc3F)cc2)[C@H](CO)N1C(=O)C1CCC1	0.22
COc1cccc(-c2ccc([C@@H]3[C@H](CO)N4CCCCN(C(=O)c5ccc(F)cc5)C[C@@H]34)cc2)c1	0.21
CO[C@@H]1CN(C)C(=O)c2cc(NC(=O)c3ccc(F)cc3)ccc2OC[C@@H](C)N(C(=O)CC2CC2)C[C@H]1C	2.5
COc1cccc(-c2ccc([C@@H]3[C@H](CO)N4C(=O)CN(C(=O)CN5CCOCC5)C[C@@H]34)cc2)c1	-6.3*
O=C(CN1CCOCC1)N1CCCCN2[C@H](CO)[C@@H](c3ccc(-c4ccccc4)cc3)[C@@H]2C1	2.5
OC[C@@H]1[C@H](c2ccc(/C=C/c3ccccc3)cc2)[C@H]2CN(Cc3cncnc3)CCCCN12	-4.4*
OC[C@H]1[C@H](c2ccc(-c3ccccc3F)cc2)[C@H]2CN(Cc3ccncc3)CCCCN21	-3.3*
CCCNC(=O)N1CC(=O)N2[C@H](CO)[C@@H](c3ccc(C#Cc4ccccc4)cc3)[C@@H]2C1	-6.9*
COc1ccc(-c2ccc([C@@H]3[C@@H](CO)N4C(=O)CN(C(=O)NC(C)C)C[C@H]34)cc2)cc1	-2.7
COCC(=O)N(C[C@@H]1N[C@@H](CO)[C@H]1c1ccc(C2=CCCCC2)cc1)C(C)C	3
SMILES	IDE exosite FP
O=C(CN1CCOCC1)N1CCCCN2[C@H](C1)[C@@H](c1ccc(/C=C/c3ccccc3)cc1)[C@@H]2CO	-4.6*
C[C@@H]1CN([C@@H](C)CO)C(=O)c2cc(-c3ccc(F)cc3)cnc2O[C@H]1CN(C)S(C)(=O)=O	0.99
N#C[C@@H]1[C@@H](c2ccc(C#CC3(O)CCCC3)cc2)[C@@H](CO)N1C(=O)C1CCC1	0.56
COc1ccc(-c2ccc([C@H]3[C@@H](CO)N4C(=O)CN(C(=O)C5CCC5)C[C@@H]34)cc2)cc1	1.7
O=C(C[C@H]1CC[C@@H]2[C@H](COC[C@@H](O)CN2C(=O)c2ccncc2)O1)Nc1ccc(-c2ccccc2)cc1	-0.99
CC(C)C#Cc1ccc([C@@H]2[C@H](CO)N3C(=O)CN(C(=O)c4ccccn4)C[C@@H]23)cc1	-0.085
COc1ccccc1C#Cc1ccc([C@H]2[C@H]3CN(S(C)(=O)=O)CCCCN3[C@H]2CO)cc1	-9.8*
C[C@H](NC(=O)[C@@H]1[C@@H](CO)[C@@H]2Cn3c(ccc(-c4ccccc4)c3=O)[C@@H]2N1C)c1ccccc1	-0.28
COc1ccccc1-c1ccc([C@H]2[C@@H](CO)N(C(=O)C3CCC3)[C@H]2C#N)cc1	-2.3
O=C(CN1CCOCC1)N1CCCCN2[C@H](C1)[C@H](c1ccc(C#Cc3ccccc3F)cc1)[C@@H]2CO	-6.1*
O=C(Nc1ccc(F)cc1)N1C[C@H]2[C@@H](c3ccccc31)[C@@H](CO)N2C(=O)c1ccncc1	3.1
COCC(=O)Nc1ccc2c(c1)[C@H]1C[C@H](CC(=O)N[C@@H](C)c3ccccc3)O[C@H](CO)[C@H]1O2	-1.1
O=S(=O)(c1ccc(F)cc1)N1CCCCN2[C@H](C1)[C@H](c1ccc(-c3ccccc3)cc1)[C@@H]2CO	0.078
COCC(=O)N1[C@H](C#N)[C@H](c2ccc(C#Cc3ccccc3F)cc2)[C@H]1CO	-2.3
O=C(c1cccnc1)N1CC(=O)N2[C@@H](CO)[C@@H](c3ccc(-c4cccnc4)cc3)[C@@H]2C1	2.6
CCCC(=O)N1CC2(CCN(S(C)(=O)=O)CC2)c2c([nH]c3cc(OC)ccc23)[C@@H]1CO	-0.33
Cc1cccc(S(=O)(=O)N2CCCCN3[C@H](CO)[C@H](c4ccc(C#C[C@@H](C)O)cc4)[C@H]3C2)c1	0.36
O=C(c1cccnc1)N1CC(=O)N2[C@@H](CO)[C@H](c3ccc(-c4cccnc4)cc3)[C@@H]2C1	-0.79
COc1ccccc1NC(=O)N1CC(=O)N2[C@H](CO)[C@H](c3ccc(-c4cccc(C)c4)cc3)[C@@H]2C1	-3.7*
CN(C)C(=O)c1ccc(-c2ccc([C@@H]3[C@H]4CN(C(=O)C5CCCC5)CC(=O)N4[C@H]3CO)cc2)cc1	0.36
CCC(=O)N1[C@@H](CO)[C@@H](c2ccccc2)C12CN(C(=O)c1ccncc1)C2	1.1
Cc1cccc(-c2ccc(C3[C@@H]4CN(C(=O)Nc5ccccc5)C[C@H]3N4)cc2)c1 (stereo not given in full)	-4.3*
COc1ccccc1-c1cn(CC[C@@H]2CC[C@@H](NC(=O)C3CCCCC3)[C@H](CO)O2)nn1	0.3
C[C@H]1CN([C@@H](C)CO)C(=O)c2cc(-c3ccc(C#N)cc3)cnc2O[C@H]1CN(C)Cc1cccnc1	-0.017
CC(C)NC(=O)Nc1ccc2c(c1)C(=O)N([C@H](C)CO)C[C@@H](C)[C@@H](CN(C)C(=O)C1CCCCC1)OCCCC[C@H](C)O2	2.2
Fc1ccccc1-c1ccc(C2[C@@H]3CN(Cc4ccccc4)C[C@H]2N3)cc1 (stereo not given in full)	2.3
O=S(=O)(c1ccccc1F)N1CCCCN2[C@H](C1)[C@H](c1ccc(-c3cccnc3)cc1)[C@@H]2CO	-0.54
COCC#Cc1ccc([C@H]2[C@@H](CO)N3CCCCN(C(=O)NC4CCCC4)C[C@@H]23)cc1	-1.2
N#C[C@@H]1[C@@H](c2ccc(C#Cc3ccccc3F)cc2)[C@H](CO)N1C(=O)c1cccnc1	-2.5
O=C(C1CC1)N1CC(=O)N2[C@H](C1)[C@H](c1ccc(C#CCc3ccccc3)cc1)[C@@H]2CO	-4.6*
